# From the supplement of paper PMC12645437, “Orthogonal IMiD-Degron Pairs Induce Selective Protein Degradation in Cells” (ACS Chemical Biology, 2025)
# Whole data set: some 8,300 sequences, median “log2 fold change of degron read counts, EGFP-low vs EGFP+ sorted cells (limma voom), compound-induced degradation” near -1.1, cut for the highest 2% near 3.2. The sample as a whole holds a higher share of the highest values than the screen did.
# T1: CRBN, Q96SW2
# T1 chain: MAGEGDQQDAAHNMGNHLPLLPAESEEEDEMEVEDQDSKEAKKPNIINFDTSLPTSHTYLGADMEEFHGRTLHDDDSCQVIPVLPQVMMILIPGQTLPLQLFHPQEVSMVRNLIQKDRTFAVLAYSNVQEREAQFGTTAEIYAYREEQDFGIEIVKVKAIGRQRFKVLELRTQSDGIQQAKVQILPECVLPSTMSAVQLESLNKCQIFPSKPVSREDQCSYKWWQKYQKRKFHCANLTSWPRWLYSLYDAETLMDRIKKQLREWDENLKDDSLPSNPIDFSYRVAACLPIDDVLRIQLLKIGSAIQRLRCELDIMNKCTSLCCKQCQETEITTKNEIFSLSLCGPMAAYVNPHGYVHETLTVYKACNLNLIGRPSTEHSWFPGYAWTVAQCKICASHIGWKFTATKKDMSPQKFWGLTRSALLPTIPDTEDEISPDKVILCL
# B1: 46F_47Q_49P_50I_52G_53R_54G_55F_67L_, Q9UKT9 (peptide)
# chain: FQCPICGRGFTQKGNLLRHIKL
# B2: 46F_47Q_49E_50I_52G_53A_54V_55F_67L_, Q9UKT9 (peptide)
# chain: FQCEICGAVFTQKGNLLRHIKL
# B3: 46F_47G_49D_50Q_52G_53A_54W_55F_67L_, Q9UKT9 (peptide)
# chain: FGCDQCGAWFTQKGNLLRHIKL
# B4: 46F_47M_49E_50I_52G_53H_54Q_55F_67L_, Q9UKT9 (peptide)
# chain: FMCEICGHQFTQKGNLLRHIKL
# B5: 46F_47C_49N_50Q_52G_53R_54V_55F_67L_, Q9UKT9 (peptide)
# chain: FCCNQCGRVFTQKGNLLRHIKL
# B6: 46F_47L_49N_50Q_52G_53R_54C_55F_67L_, Q9UKT9 (peptide)
# chain: FLCNQCGRCFTQKGNLLRHIKL
# B7: 46F_47V_49P_50Q_52G_53A_54I_55F_67L_, Q9UKT9 (peptide)
# chain: FVCPQCGAIFTQKGNLLRHIKL
# B8: 46F_47E_49D_50I_52G_53A_54S_55F_67L_, Q9UKT9 (peptide)
# chain: FECDICGASFTQKGNLLRHIKL
# B9: 46F_47C_49D_50I_52G_53A_54S_55F_67L_, Q9UKT9 (peptide)
# chain: FCCDICGASFTQKGNLLRHIKL
# B10: 46F_47Q_49P_50I_52G_53A_54S_55F_67L_, Q9UKT9 (peptide)
# chain: FQCPICGASFTQKGNLLRHIKL
# B11: 46F_47L_49P_50I_52G_53A_54S_55F_67L_, Q9UKT9 (peptide)
# chain: FLCPICGASFTQKGNLLRHIKL
# B12: 46F_47N_49P_50I_52G_53A_54S_55F_67L_, Q9UKT9 (peptide)
# chain: FNCPICGASFTQKGNLLRHIKL
# B13: 46F_47D_49P_50I_52G_53A_54S_55F_67L_, Q9UKT9 (peptide)
# chain: FDCPICGASFTQKGNLLRHIKL
# B14: 46F_47W_49D_50I_52G_53A_54S_55F_67L_, Q9UKT9 (peptide)
# chain: FWCDICGASFTQKGNLLRHIKL
# B15: 46F_47Q_49D_50I_52G_53A_54S_55F_67L_, Q9UKT9 (peptide)
# chain: FQCDICGASFTQKGNLLRHIKL
# B16: 46F_47K_49P_50I_52G_53A_54S_55F_67L_, Q9UKT9 (peptide)
# chain: FKCPICGASFTQKGNLLRHIKL
# B17: 46F_47W_49P_50I_52G_53A_54S_55F_67L_, Q9UKT9 (peptide)
# chain: FWCPICGASFTQKGNLLRHIKL
# B18: 46F_47Y_49P_50I_52G_53A_54S_55F_67L_, Q9UKT9 (peptide)
# chain: FYCPICGASFTQKGNLLRHIKL
# Molecular target: T1, CRBN, Q96SW2
# Experiment: log2 fold change of degron read counts, EGFP-low vs EGFP+ sorted cells (limma voom), compound-induced degradation; higher = more compound-induced degradation of the degron-EGFP fusion; degrons are variants of IKZF1/3 zinc finger 2; compound dose not given here
# Settings: Jurkat, 18 h
# [1] = compound: compound 19 (5-tert-butyl-thalidomide)
# [2] = compound: compound 22 (5-morpholino-thalidomide)
# [3] = compound: compound 33 (diphenyl IMiD analogue)
# 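Note: pooled lentiviral library of zinc finger degron-EGFP fusions in mCherry-positive Jurkat cells, FACS-sorted after compound exposure, with degron abundance counted by next-generation sequencing.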
Sequence,log2 fold change of degron read counts [1],log2 fold change of degron read counts [2],log2 fold change of degron read counts [3],log2 fold change of degron read counts (compound: thalidomide)
B1,-0.816,-0.908,-0.112,1.8
B2,0.132,2.71,2.34,3.22
B3,-2.44,-2.82,-1.38,-2.3
B4,-3.75,-3.29,-1.95,-1.87
B5,-2.29,-2.57,-2.1,-2.12
B6,-1.41,-1.61,-3.08,-2.11
B7,-2.01,-1.63,-0.464,-0.946
B8,0.774,-2.24,-0.436,-0.0103
B9,2.32,1.84,0.871,0.402
B10,2.55,2.88,2.76,3.79
B11,1.51,0.569,1.64,1.57
B12,2.84,1.58,1.33,0.876
B13,3.04,1.06,1.22,1.9
B14,3.28,3.69,1.52,-0.347
B15,1.07,1.92,1.15,2.99
B16,1.49,-0.57,-1.45,0.422
B17,3.29,3.64,2.28,1.35
B18,3.25,3.43,2.54,1.24
